Compound activity: PubChem, several laboratories
Rev-erbA mod: modulators of Rev-erb alpha DNA binding, primary screen, biochemical, FITC-DNA, fluorescence polarization, uHTS. Nuclear receptor subfamily 1 group D member 1 (Homo sapiens), P20393. Rev-erbα–FITC-DNA binding, 90 min. activity, % at 10 µM. 370,000 compounds, 0.79% hits. AID 1259318, 2017;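 active = activity above about 14%, limit read from the data; passing the limit was not always enough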
PG9 Ab binder: binders of HIV-1 gp120 antibody PG9, primary screen, biochemical, TR-FRET. TR-FRET gp120-PG9 antibody binding. inhibition, % at 6.7 µM. 360,000 compounds, 0.43% hits. HIV-1 gp120 / PG9 antibody interaction. AID 624416, 2012; in the data active = inhibition above about 8.5%
p47phox inh: p47phox/p22phox peptide binding inhibitors, primary screen, biochemical, uHTS, NADPH oxidase regulatory subunit | Neutrophil cytosol factor 1 (Homo sapiens), P14598 | fluorescence polarization, 2 h | inhibition, % at 24.7 µM | 220,000 compounds, 0.53% hits | AID 1274, 2008;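 active = inhibition above about 30%, limit read from the data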
Target sequence (P14598 whole entry, looked up): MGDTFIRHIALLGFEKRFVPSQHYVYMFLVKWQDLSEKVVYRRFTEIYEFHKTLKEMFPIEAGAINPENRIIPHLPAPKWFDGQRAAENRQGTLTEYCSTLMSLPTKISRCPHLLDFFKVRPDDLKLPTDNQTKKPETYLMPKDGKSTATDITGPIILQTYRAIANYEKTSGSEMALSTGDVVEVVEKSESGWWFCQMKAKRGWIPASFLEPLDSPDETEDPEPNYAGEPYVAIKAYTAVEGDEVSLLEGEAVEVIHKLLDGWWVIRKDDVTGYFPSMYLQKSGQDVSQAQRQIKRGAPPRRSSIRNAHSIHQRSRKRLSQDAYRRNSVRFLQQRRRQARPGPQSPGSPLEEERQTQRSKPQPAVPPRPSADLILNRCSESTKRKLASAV
ZTA counter: blocks Epstein-Barr virus ZTA, an EBNA-1 counter-screen; P03206; ZTA-DNA binding, fluorescence polarization; inhibition, % at 11 µM; 320,000 compounds, 0.15% hits; AID 2234; in the data active = inhibition above about 33%
EBNA-1 inh: EBNA-1 DNA-binding inhibitors, primary screen, biochemical, fluorescence polarization; 300,000 compounds, 0.34% hits; inhibition, % at 14.8 µM; in the data active = inhibition above about 28%
aDG glyco up: activators of alpha-DG glycosylation, primary screen, uHTS, Pro5-aDG cells, AlphaScreen | alpha-DG glycosylation AlphaScreen (IIH6); 0% Pro5, 100% B10-LARGE cell signal | activation, % at 10 µM | 360,000 compounds, 0.22% hits | AID 624168, 2012;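 active = activation of at least 8% versus controls, or a plate z-score of at least 8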;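 also: Pro5 are CHO cells carrying HIG-tagged alpha-DG that lacks glycosylation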
aDG glyco conf: alpha-DG glycosylation enhancers, retest, confirmation, single concentration, Pro5-aDG cells | shares compounds with aDG glyco up | IIH6 AlphaLISA; scaled to LARGE-overexpressing B10 cells as 100% | activation, % at 10 µM (by protocol) | 600 compounds, 17% hits | AID 651671, 2012;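 active = activation of at least 7% in one or more replicates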;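 also: cells exposed to compound for two days before detection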
Of the large screens only hits and unclear results are named; the others gave an inactive call (follow-up assays come after a bar, where shown). The list is not random: actives were taken first. Their share in the collection is about 1.9%.

O=C(NNC(=O)C1CC(=O)N(c2ccc3c(c2)OCCO3)C1)c1ccc(F)cc1 (stereo not given)	aDG glyco up 3.3 (no result: p47phox inh) | aDG glyco conf inactive
COc1ccc(OC)c(C(=O)N(C[C@H]2CC[C@@H]([C@@H]3CC[C@H](CO)O3)O2)C(C(=O)NC(C)(C)C)c2ccc(-c3ccccc3)cc2)c1 (stereo not given in full)	aDG glyco up 5.8 (no result: p47phox inh, ZTA counter, EBNA-1 inh) | aDG glyco conf inactive
N#C/C(=C\c1ccco1)c1nc2ccccc2s1	none
O=c1cc(-c2ccccc2)oc2ccc(O)cc12	aDG glyco up 2.4 | aDG glyco conf inactive
O=C(Nc1ccccc1)c1cc(S(=O)(=O)N2CCOCC2)cs1	none
Cc1cc(NC(=O)Cc2ccccc2)c2ccccc2n1	aDG glyco up 7.5 | aDG glyco conf inactive
CC(=O)Nc1ccc(NC(=O)Oc2ccccc2)cc1	none
COCCNc1nc(NCCOc2ccccc2)c2sc(-c3ccccc3)cc2n1	aDG glyco up 7.6 (no result: p47phox inh, ZTA counter, EBNA-1 inh) | aDG glyco conf 6.9
COc1ccc(CN2CCC(C(=O)Nc3ccc(Oc4cccnc4)cc3)CC2)c(C)c1C	aDG glyco up 2.2 (no result: p47phox inh) | aDG glyco conf 4.7
O=C(COC(=O)CN1C(=O)C2CCCCC2C1=O)Nc1c(Cl)cccc1Cl (stereo not given)	aDG glyco up 4.4 (no result: p47phox inh, EBNA-1 inh) | aDG glyco conf inactive
COc1ccc2[nH]c3c(N4CCN(Cc5ccc6c(c5)OCO6)CC4)ncnc3c2c1	aDG glyco up 8.3 | aDG glyco conf inactive
CCCC(C)NC(=O)CC1Oc2ccccc2NC1=O (stereo not given)	none (no result: PG9 Ab binder, p47phox inh, ZTA counter, EBNA-1 inh, aDG glyco up)
CC(C)CCNC(=O)C1COC(O)(C(Cc2ccccc2)NC(=O)[C@@H](NC(=O)OCc2ccccc2)C(C)C)CN1 (stereo not given in full)	none (no result: PG9 Ab binder, p47phox inh, ZTA counter, EBNA-1 inh, aDG glyco up)
O=C(CSc1nnc(Nc2ccccc2F)s1)c1cc2ccccc2o1	none
Cc1onc(-c2ccccc2)c1C(=O)N/N=C/c1ccc([N+](=O)[O-])s1	aDG glyco up 6.0 | aDG glyco conf inactive
CCN(CC)S(=O)(=O)c1ccc(=O)n(CC(=O)N2Cc3ccccc3CC2C(N)=O)c1 (stereo not given)	aDG glyco up 3.4 (no result: p47phox inh, ZTA counter, EBNA-1 inh) | aDG glyco conf inactive
CC(C)OCCCN(C)C1CCN(S(=O)(=O)c2ccc(-c3cc(C(F)(F)F)no3)s2)CC1	aDG glyco up 3.8 (no result: p47phox inh) | aDG glyco conf inactive
COC(=O)[C@@]12CCCCC3=C1N(CCC3)C(=O)[C@H]2CC(=O)NCCCCc1ccccc1	none (no result: PG9 Ab binder, p47phox inh, ZTA counter, EBNA-1 inh, aDG glyco up)
CC(C)C1N=C(NC(=O)OCc2ccccc2)NC1=O (stereo not given) (tested in a mixture with another compound)	none (no result: PG9 Ab binder, p47phox inh, ZTA counter, EBNA-1 inh, aDG glyco up)
CCc1nc2ccc(C(=O)NCCCN3CCN(c4ccc(F)cc4)CC3)cc2nc1CC	none (no result: p47phox inh)
Cc1ccc(OCCCCNC2CCCCC2)c(C)c1	aDG glyco up 6.9 | aDG glyco conf inactive
CN(C)c1nc(-c2cn(CCC#N)c3ccccc23)cs1	aDG glyco up 5.1 (no result: p47phox inh) | aDG glyco conf inactive
Nc1c2c(=O)oc(-c3ccccc3)cc2nn1-c1ccccc1	none
CN(CC#CC1=CCCCC1)/C(N)=N/C(=O)OCc1ccccc1	none (no result: PG9 Ab binder, p47phox inh, ZTA counter, EBNA-1 inh, aDG glyco up)
Cc1cccc(N2CCN(C(=O)CCN3C(=S)NC(C)(C)CC3C)CC2)c1C (stereo not given)	none
CCn1c(C)nc2cc(S(=O)(=O)C(F)(F)C(F)C(F)(F)F)ccc21 (stereo not given)	aDG glyco up 4.4 (no result: PG9 Ab binder) | aDG glyco conf inactive
CC(C)CN(C(=O)CSc1ccc2c(c1)OCCO2)c1c(N)n(CC(C)C)c(=O)[nH]c1=O	none (no result: p47phox inh, EBNA-1 inh)
O=C(COc1ccccc1Br)NCCC1=CCCCC1	aDG glyco up 3.6 (no result: p47phox inh, EBNA-1 inh) | aDG glyco conf inactive
COc1ccc(N2CCN(Cc3nc(N)nc(Nc4ccccc4OC)n3)CC2)cc1	aDG glyco up 12 | aDG glyco conf inactive
Cc1ccccc1S(=O)(=O)N1C[C@H]2CON(C)[C@H]2C[C@H]1c1cccc(-c2ccccc2)c1	none (no result: p47phox inh, ZTA counter, EBNA-1 inh)
COc1ccc(CNc2ncnc3c2[nH]c2ccccc23)cc1	none
Cc1noc(C)c1C(=O)Nc1nc(-c2cc(F)ccc2F)cs1	none (no result: p47phox inh, ZTA counter, EBNA-1 inh)
